According to PMC6212790, “How bacterial xenogeneic silencer rok distinguishes foreign from self DNA in its resident genome”:
Over roughly 33,000 sequences, “e-score” has its median near -0.038; the highest 2% begin near 0.33. For the sample, the highest values were picked, then their nearest neighbours and some sequences at random.

target: T1, GST-Rok-C97-191 (Bacillus subtilis subsp. subtilis str. …, UniProt O34857 97-191); test: protein binding microarray; Rok is a gene silencer of Bacillus subtilis; high values mean tight binding; conditions: protein: recombinant; tags: GST (pTH5325, pDEST15-Magic modified); dsDNA, one strand shown
T1 sequence: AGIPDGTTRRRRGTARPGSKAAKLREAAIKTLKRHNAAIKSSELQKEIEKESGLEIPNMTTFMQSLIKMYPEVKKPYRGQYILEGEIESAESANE
In short: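 Every oligonucleotide joins a 25-mer constant primer to a 35-mer variable part drawn from a de Bruijn sequence of order 10, so each non-palindromic 8-mer appears at least 32 times and each palindromic 8-mer 16 times. The preference for every 8-mer is reported as a unitless, rank-based enrichment score (E-score). This score spans 0.5 for the most favored 8-mer to −0.5 for the most disfavored.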

Sequence | binding signal [E-score]
GAACTACC | 0.367
CATAATAA | 0.281
GATATCTA | 0.349
AAACCACC | -0.1
GGGTAGTA | 0.3
AAGAACTT | -0.176
TGGCGAAA | 0.0439
TATATACA | 0.402
GTCTATCA | -0.0797
GATAGATC | 0.268
GTTTTATA | 0.122
AAATTACG | 0.273
CCTATTAC | 0.247
CTGGCGAC | -0.196
CGTCGAAA | 0.106
CATATTAA | 0.194
AACAACAA | 0.1
ATACTGAA | 0.0579
AGTAATAC | 0.274
AAATCTAC | 0.441
ATAATTTC | 0.36
CTGACATA | -0.188
CTACTACC | 0.363
CTTATGTA | 0.0579
GATCAATA | 0.0798

Sequence | binding signal [E-score]
CAGACGGA | -0.1
GGCAAGAA | -0.058
GGAAAAAA | -0.0552
ACTACGAC | 0.0766
CAAAGTAG | 0.194
AACTATTG | 0.291
ATGTATTA | 0.301
AAAATATA | 0.399
ATAGTTAA | 0.327
ACAACTTG | 0.173
TACAACTA | 0.338
GAATGTTA | 0.159
ACTAGAGA | 0.118
CATACATA | 0.234
CAAATGTA | 0.269
AAGCGAGT | -0.052
CGTAGTAC | 0.186
CAAAATAG | 0.333
TAGATACA | 0.329
GAGATAGA | 0.15
GGACTATA | 0.0884
GCGTAAAA | 0.139
ATGCATAC | 0.0643
AGCTAGGA | -0.00935
ATGTAGTC | 0.156

Sequence | binding signal [E-score]
AGCGCTCA | 0.00935
TTATCCAA | 0.108
GCATCCAA | -0.0621
AGCCCGCT | -0.168
AATTCTAA | 0.286
GTAATTGA | 0.0917
CGATATAG | 0.238
GGTAGTTA | 0.4
AAAGTAGA | 0.298
AGACCTGC | -0.148
ATTAACTA | 0.367
GTTAGTTA | 0.325
ATTTCGCG | 0.158
AACTGAAC | 0.106
AACCGATA | 0.108
GCAATCCC | -0.104
AGTAATTC | 0.273
AAATCTAG | 0.352
CGGTCCAG | -0.196
ACATCGCG | 0.139
AGAAATTA | 0.344
AATTTCGC | 0.151
CATTTTTA | 0.184
CTTACTAC | 0.171
CATTAATA | 0.186

Sequence | binding signal [E-score]
GGCATTCA | -0.0675
CCAAGTTC | -0.0242
CATTAAGG | -0.0335
TAAAAAAA | 0.328
GGTCGACA | -0.101
AGTTAAAT | 0.335
AGAGGCAT | 0.0046
AAATTATA | 0.389
GGAAACAA | 0.0324
AAATAGAG | -0.0395
GGATAGAA | 0.195
CATAATAG | 0.136
CACAAGTG | -0.00102
CATGGTTA | 0.0882
ACATATAA | 0.26
GAATCGGA | -0.078
CTTCATTA | 0.0438
CAATTTAA | 0.0656
GGATACTA | 0.167
CAAGGTGA | -0.134
AATCTACA | 0.365
CATGTCAA | -0.0291
TACAACAA | 0.353
ATGCCCTA | -0.00598
GCAAATAA | 0.158

Sequence | binding signal [E-score]
TGTACTAA | 0.191
CTGTAAAA | 0.0478
ACATATGT | 0.4
TCGGGCCA | -0.12
ACTACCAC | 0.383
ACTACATG | 0.307
CGCTAATA | 0.286
TACTAGCA | 0.256
ACTGCGCG | -0.0406
AAAACTTG | -0.0585
AAAATATG | 0.271
ACTGTTGC | 0.119
TAAATCAA | 0.178
ATTCATCA | 0.0772
ATACTAAC | 0.103
ATATTCTA | 0.408
CATAATAC | 0.191
CATTTATC | 0.218
AGGTAGTA | 0.328
CTAATTAA | 0.275
AGGCCAAT | -0.176
GGCAAAGA | -0.188
AAGGTAGA | 0.246
AACAGCTC | 0.087
AAATTCTC | 0.0486

Sequence | binding signal [E-score]
AAATAGCT | 0.336
AGTCAGTA | 0.149
GCTATCCA | 0.0235
TCCTACCA | 0.273
AATTTCAG | 0.153
AACTAATC | 0.129
ACACTGGT | 0.0216
AATTTATA | 0.373
CGGAAAGA | -0.135
AAGTAACA | 0.177
AGGTGAAG | -0.109
CATGCTCC | -0.102
TCGGTCAA | 0.044
TCCCTCGA | -0.0813
AGAATTTG | 0.161
AATTATAC | 0.348
GATTCTAC | 0.406
CTCGCTCA | -0.0517
CATTCCGA | -0.0936
GGAAATTA | 0.28
CAAGTATA | 0.251
ACTCGTAC | 0.0277
ACTATCTC | 0.263
ATGGTAAA | 0.23
TGGGACAA | -0.0222

Sequence | binding signal [E-score]
TATAGAAA | 0.397
ATACTACG | 0.273
GACAACTA | 0.295
AGAGGTTG | -0.0137
AGAAATAT | 0.346
GTATTAAA | 0.158
TAGTAGGA | 0.252
AGCGGTAG | 0.33
GAGCTCGA | 0.0407
AAAACCAA | 0.0758
ATGTACAA | 0.317
ACTCTACC | -0.0607
CGTTTCGA | -0.111
CAGGGATC | -0.151
GTACATAA | 0.328
AGTAATCG | 0.0918
ACGGCCAG | -0.104
CGACTGAA | -0.021
AATAGCTA | 0.329
ATTATAGC | 0.189
ATAGGTAC | 0.257
GCACTATA | 0.0612
AAGTATAA | 0.187
AATTTTAC | 0.384
AATCTAAG | 0.234

Sequence | binding signal [E-score]
CATTTATA | 0.354
AAATGCCC | 0.00515
CGTCAACC | -0.182
ACTACTAG | 0.361
TCGAGGCA | 0.00484
ATGGCGCA | -0.0193
CTTTCTTC | 0.0829
CAAATACC | 0.114
CAACGGTA | 0.207
ATGCCCAC | -0.129
CAAAGTAC | -0.0306
AGGTAGAA | 0.433
ACAAACTA | 0.382
TTGTACAA | 0.342
CCAACCTA | -0.0204
ATAGATTA | 0.331
GGGAAGGA | -0.18
ACTAGAAT | 0.349
AATACGCT | -0.133
AGCGTACC | -0.188
AGTAGTAT | 0.368
AGTAGAGA | 0.206
CGTAATTA | 0.318
AGCTACCG | 0.228
AGTCAAAG | -0.141

Sequence | binding signal [E-score]
ATAATACG | 0.344
ACAATTTG | 0.104
CATATGTC | 0.00539
CGTAGTAA | 0.205
AGTATAAA | 0.289
TATGTACA | 0.345
CATAGCTA | 0.304
AGTTGAGA | 0.111
AAATTTCT | 0.203
AACCAAAA | 0.0375
CTAAGACC | -0.137
ACTAAGGA | 0.268
CTAACTAA | 0.288
ATGTAATA | 0.32
TTGCCAAA | 0.142
AACTACTA | 0.465
AACCTCAA | -0.0809
GACTAAAA | 0.144
ACATTCGA | 0.071
ATTATATA | 0.446
GAGCTTGA | -0.0815
ATGTAGAA | 0.38
GGGACAAA | -0.132
GGGTAGCA | -0.148
GTACTACA | 0.296

Sequence | binding signal [E-score]
AAATAGAA | 0.36
CTATTTTA | 0.302
GTATAATA | 0.413
ATACAAAC | 0.371
CAAAATCG | 0.0988
CTTCTACA | 0.273
AGTTACAT | 0.342
CCTATCTA | 0.319
CCGCAAAA | -0.142
GAGGAACA | -0.114
GTCTACAA | -0.0759
GACTTATA | 0.279
CGACTCTA | -0.0898
GCATCAAC | 0.0173
ATTCGCGG | -0.0504
CATCTATA | 0.201
CCAGTTTC | -0.105
AAATCTAA | 0.202
AGGGACCA | -0.0833
CATAACGC | 0.0154
CAAGAACC | -0.0441
AATCTAGC | 0.234
ATAATATA | 0.435
AACTATAG | 0.327
AGTTTGTC | 0.0866

Sequence | binding signal [E-score]
CCACGCTC | -0.0229
AACCCCTG | -0.151
CCGCAAGA | -0.109
CTACTTAA | 0.387
TCAGCCGA | -0.0187
CAAGCTGC | -0.171
AATCGTGA | -0.118
CAGTTGAC | 0.0118
AGCATTTG | -0.0352
CTAGTTTC | 0.422
TAATATTA | 0.287
AAACTATC | 0.36
GCTACTCA | 0.0267
CTAATAAG | 0.127
ACGTTCAC | 0.0772
ACCTTGCT | -0.156
AGTAATAA | 0.238
GTAGTTAA | 0.405
CGGTGCAG | -0.0983
ATTGATAA | 0.243
AGAGCTAA | 0.148
CAATCTAG | 0.206
ATATAGAG | 0.165
AATTATAG | 0.303
GACTTCTA | 0.111

Sequence | binding signal [E-score]
GGCGGTAC | -0.0765
CAGATATA | 0.195
ATTGCGCC | -0.134
AGATATTG | 0.186
CATAGTGC | -0.076
GTATTATA | 0.388
ATATTGTA | 0.363
ACGCTAAG | 0.0377
ATTTTGAC | 0.235
AAATAGTG | 0.215
AATGTATA | 0.35
ACCGCAAG | -0.109
AGTACAAG | 0.247
CCTAATCA | 0.011
AATCTACT | 0.43
ACAGTAGT | 0.258
CAGGGCTA | -0.0484
GTACCAGA | 0.0231
GAACAGAC | -0.0366
GAAAACCA | -0.143
AAATACAG | 0.123
ACTAGCTA | 0.397
TACAAATA | 0.359
AAGTACTG | 0.145
CGTGTAAC | 0.0552

Sequence | binding signal [E-score]
ATTATATC | 0.384
CTCTATTA | 0.246
CACCGGTA | 0.0827
AGTAGTAA | 0.404
CGACCGGA | -0.00838
AACTATAC | 0.253
ATATATTG | 0.419
GCCATTGA | -0.0503
CCCTTCGC | -0.198
ATGACCTG | -0.0486
ATATTAAA | 0.385
ATAAACTG | 0.199
GACTACCC | 0.0938
ATCTAACA | 0.192
CCACTATA | 0.219
TTAACTAA | 0.235
ATACGTAA | 0.371
ACTCCTTA | 0.00627
ACTATTAT | 0.364
CCCATATC | -0.0677
GGAGAAAC | -0.116
GCAACTAC | 0.239
AATATATA | 0.462
AAGGTTGA | 0.063
CCATATTA | 0.121

Sequence | binding signal [E-score]
TAAAACGA | 0.027
ATAGTTCG | 0.354
GAGTTATA | 0.213
CTACCTTA | 0.264
CTGCAACA | 0.0545
CTTAAAGA | -0.126
ACTAAACC | -0.0801
GTAATAGA | 0.284
CGTCCCAA | -0.181
CAATGTAC | 0.204
ACTAAATG | 0.226
TACTACAA | 0.303
CGAAACAA | 0.0284
CACAGTAG | 0.0897
AACGGGCT | -0.138
AGACAGTA | 0.0933
AGATTGTG | 0.09
ATGATAGC | 0.15
GACTAGTC | 0.0585
